This is a sample that favours compounds with a hit; in the whole collection about 5.7% have one here.
KB-V1 cytotox – kills drug-selected multidrug resistant KB-V1 cells; KB-V1 MDR cells viability, CellTiter-Glo, 72 h; Potency, µM (doses to about 46.1 µM), actives largely listed as cytotoxic; 400,000 compounds, 3.4% hits; further: potency means the concentration at half of the fitted maximal effect; nearly all actives have a fitted effect of over 60% in size
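Compound-treated KB-V1 multidrug-resistant cells, 72 h, 37 degrees C; viability by CellTiter-Glo. Fitted qHTS curves give the values.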
Giardia kill – Giardia lamblia killing | AID 540267 | activity change, % at 7.66 µM, hits read low | Giardia lamblia trophozoite viability | 340,000 compounds, 0.15% hits; in the data active means activity change below about -80%; inconclusive means between about -30% and that limit;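 further: parasites exposed to compound for two days anaerobically before the ATP read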
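ATP-content bioluminescence gauges trophozoite survival. Cells (100/well) receive compound and incubate anaerobically for 48 hrs at 37 deg C; detection reagent follows for 15-30 min at room temperature.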
A549 tox – counter-screen for Nrf2 inhibitors: cytotoxicity in A549 cells. A549 ARE-Fluc cells, CellTiter-Fluor viability, 18-24 h. Potency, µM (series often up to 46 µM), inactives show at the highest dose activity change, negative = cytotoxicity, usual class: inhibitors. 390,000 compounds, 0.16% hits. AID 504648; further: potency means the concentration at half of the fitted maximal effect
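A549 ARE-Fluc cells in 5% FBS OPTI-MEM, 5000 cells/well, rested 2 h then exposed to compounds in concentration-response for 18-24 h at 37 °C. Viability by CellTiter-Fluor fluorescence (Ex 405/Em 525) after 30 min; luciferase luminescence (BugLite, 15 min, RT) read afterwards.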
Nrf2 inh – Nrf2 pathway inhibition; A549 ARE-Fluc reporter, luciferase luminescence, 18-24 h; Potency, µM (doses to about 46 µM), without a hit: top-dose activity change, negative = inhibition, usual class: inhibitors; 360,000 compounds, 2.1% hits; further: potency means the concentration at half of the fitted maximal effect; nearly all actives have a fitted effect of over 60% in size
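Quantitative HTS in A549 cells stably bearing an antioxidant response element-firefly luciferase construct. Inhibition of Nrf2-driven transcription was scored by luminescence after 18-24 h of compound exposure at 37 °C.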
KB-3-1 cytotox – kills parental KB-3-1 adenocarcinoma cells | KB-3-1 viability, CellTiter-Glo ATP luminescence, 72 h | Potency, µM (top dose mostly 46.1 µM), usual class: cytotoxic | 400,000 compounds, 1.4% hits; further: potency means the concentration at half of the fitted maximal effect; nearly all actives have a fitted effect of over 60% in size
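Using CellTiter-Glo luminescence, growth of non-resistant KB-3-1 adenocarcinoma cells is assessed 72 h after pin-tool compound addition at 37 °C. Normalized responses across the concentration series yield fitted curves.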
PI4K2A inh – PI4K2A (human) kinase inhibition. purified PI4K2A, ADP-Glo luminescence, 1 h; active compounds read low. activity change, negative = inhibition, % at 76.9 µM. 420,000 compounds, 0.13% hits; in the data active means activity change below about -50%; inconclusive means mostly about -30% to -49%;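 further: -100% = wells without enzyme as full effect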
Target sequence (Q9BTU6 whole entry, looked up): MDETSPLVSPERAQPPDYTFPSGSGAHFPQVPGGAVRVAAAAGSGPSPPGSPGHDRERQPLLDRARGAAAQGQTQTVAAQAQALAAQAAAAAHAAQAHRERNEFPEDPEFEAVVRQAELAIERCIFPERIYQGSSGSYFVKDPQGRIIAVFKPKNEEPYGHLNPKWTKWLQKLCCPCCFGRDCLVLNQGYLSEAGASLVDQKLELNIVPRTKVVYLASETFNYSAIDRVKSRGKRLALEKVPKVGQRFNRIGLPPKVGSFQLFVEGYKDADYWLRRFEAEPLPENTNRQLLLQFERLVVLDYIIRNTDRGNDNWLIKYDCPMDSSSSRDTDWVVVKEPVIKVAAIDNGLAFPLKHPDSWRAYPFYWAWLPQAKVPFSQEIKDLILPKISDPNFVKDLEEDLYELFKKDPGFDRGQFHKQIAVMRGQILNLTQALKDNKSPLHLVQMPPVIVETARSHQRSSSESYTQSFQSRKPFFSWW
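PI4K2A activity was measured by ADP-Glo luminescence: enzyme (4 ug/mL stock) and phosphatidylinositol (1.2 mM stock) in Tris pH 7.5/MgCl2/EGTA/Triton X-100 buffer were reacted with ATP (300 microM stock) for one hour at ambient temperature.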
* marks the source's active call; other numbers are inactive results; i = inactive; ? = inconclusive; nt = not tested or not shown. Unless noted, the call rests on the fitted dose curve; in most records, active means well fitted curve in the direction sought with a large enough effect; inconclusive means small, poorly fitted or top-dose-only effect, or another doubt; inactive means no such curve, though single readings can be large; an effect the other way counts as inactive or inconclusive. Unless noted, on the % scale 0 is the no-effect control and ±100 the full control effect.

SMILES	KB-V1 cytotox	Giardia kill	A549 tox	Nrf2 inh	KB-3-1 cytotox	PI4K2A inh
O=C(CCS(=O)(=O)c1ccc(Cl)cc1)Nc1cccc(S(=O)(=O)N2CCCCCC2)c1	20.6µM*	5.4	-12.4%	?	i	-4.3
CC(=O)Nc1ccccc1C(=O)OCC(=O)c1ccc2ccccc2c1	14.6µM*	7.6	-11.7%	?	i	-8.7
COC(=O)C1=C(c2ccc(-c3ccccc3)c(F)c2)C[C@@H]2CC[C@H]1N2C(=O)N1CCc2cc(OC)c(OC)cc2C1	?	-3.1	-14.4%	16.4µM*	?	6.7
COc1cc([N+](=O)[O-])c2ncccc2c1[N+](=O)[O-]	16.4µM*	nt	nt	nt	?	-7.6
CC(C)(C)c1ccc(O)cc1	nt	nt	nt	nt	nt	-2.0
C/C(=C\c1ccc(N(C)C)cc1)[N+](=O)[O-]	?	-22.9	?	23.1µM*	?	21.1
O=C(COc1ccc(Br)cc1)N1CCN(Cc2c[nH]c3ccccc23)CC1	18.4µM*	4.9	-2.6%	0.1%	i	-4.0
C=C1C(=O)O[C@H]2C[C@@H](C)[C@@H]3C=CC(=O)[C@@]3(C)C[C@H]12	?	-26.9	?	20.6µM*	?	-11.3
COc1cccc(NC(=O)c2cccn(Cc3ccccc3C)c2=O)c1	i	nt	-2.0%	nt	?	-3.8
COC1=C[C@@H]2C3=C([C@@H]2C1=O)[C@@H](NC(C)=O)CCc1cc(OC)c(OC)c(OC)c13	i	15.4	-1.7%	2.7%	i	3.5
Cn1c(=O)oc2cc(NC(=O)CCl)ccc21	?	7.0	-27.8%	?	?	-8.0
COc1cc([N+](=O)[O-])c2nc(C)ccc2c1[N+](=O)[O-]	?	0.5	-8.4%	-7.1%	i	4.0
CN(C)c1ccc(/C=C/[N+](=O)[O-])cc1	i	-18.3	0.5%	?	i	18.1
COCCCNC(=O)c1c(NC(=O)c2ccco2)n(Cc2ccccc2)c2nc3ccccc3nc12	i	-18.4	3.1%	1.8%	i	-57.1*
CC(=O)Nc1ccccc1C(=O)OCc1ccc(C(=O)c2ccccc2)cc1	6.51µM*	37.9	-22.7%	-36.8%	?	-2.8
N#Cc1cc2c(nc1SCC(=O)Nc1cccc(F)c1)C1CCN2CC1	10.3µM*	nt	-22.2%	?	?	0.4
C[C@@H]([C@@H](O)c1ccccc1)N(C)C(=O)Cc1ccccc1	i	2.1	-8.0%	-0.5%	?	-0.3
CCn1nc(-c2ccccc2)nc2c(=O)n(C)c(=O)nc1-2	i	-88.6*	4.11µM*	2.91µM*	5.17µM*	-57.4*
CC(O)CN1CCN(CC(=O)[O-])CCN(CC(=O)[O-])CCN(CC(=O)[O-])CC1.[Gd+3] (stereo not given)	nt	nt	nt	nt	nt	3.3
Cc1ccc(-n2c(/C=C/c3ccccc3)nc3ccccc3c2=O)cc1Cl	i	nt	-1.2%	nt	i	-1.7
COC(=O)C1=C(c2cccc(OC)c2OC)C[C@@H]2CC[C@H]1N2C(=O)NCCNC(C)=O	?	15.7	-0.4%	14.6%	i	1.0
O=C(COc1ccc2ccccc2c1)N1CCN(Cc2c[nH]c3ccccc23)CC1	?	23.8	-13.7%	5.1%	?	-6.5
O=[N+]([O-])c1ccc(N2CCCC2)c2ncccc12	?	5.6	-8.2%	-8.7%	i	5.1
Cc1ccc(S(=O)(=O)N2CCCCC2)cc1NC(=O)Nc1ccc(Cl)cc1Cl	i	-15.7	0.0%	?	i	3.8
O=C(CN1CC(c2ccccc2)CC1=O)Nc1cccc(F)c1 (stereo not given)	i	-7.3	22.0%	4.1%	i	-0.2
COC(=O)C1=C(c2ccc(-c3ccccc3)c(F)c2)C[C@@H]2CC[C@H]1N2C(=O)N1CCOCC1	i	-27.4	0.5%	?	18.4µM*	-1.1

Screening results as filed in PubChem.
